This note sets out measurements from PubChem BioAssay (NCATS).

The target in test [1] is Voltage-gated inwardly rectifying potassium channel KCNH2 (Homo sapiens) (UniProt Q12809). The test is described as follows: qHTS Assay for Small Molecule Inhibitors of the Human hERG Channel Activity (AID 588834).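 Further: lower thallium flux fluorescence means stronger hERG block; nearly all actives have a fitted effect of over 50% in size.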 Further: potency means the concentration at half of the fitted maximal effect. The procedure, abridged: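 In hERG-transduced U2OS cells, dye-loaded for 1 hr at room temperature in dark, test compounds incubated 10 min at 37 °C before thallium stimulation. AC50 values derived by Hill modelling of concentration-response.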
Chain of Voltage-gated inwardly rectifying potassium channel KCNH2 (Homo sapiens) (Q12809 whole entry, looked up): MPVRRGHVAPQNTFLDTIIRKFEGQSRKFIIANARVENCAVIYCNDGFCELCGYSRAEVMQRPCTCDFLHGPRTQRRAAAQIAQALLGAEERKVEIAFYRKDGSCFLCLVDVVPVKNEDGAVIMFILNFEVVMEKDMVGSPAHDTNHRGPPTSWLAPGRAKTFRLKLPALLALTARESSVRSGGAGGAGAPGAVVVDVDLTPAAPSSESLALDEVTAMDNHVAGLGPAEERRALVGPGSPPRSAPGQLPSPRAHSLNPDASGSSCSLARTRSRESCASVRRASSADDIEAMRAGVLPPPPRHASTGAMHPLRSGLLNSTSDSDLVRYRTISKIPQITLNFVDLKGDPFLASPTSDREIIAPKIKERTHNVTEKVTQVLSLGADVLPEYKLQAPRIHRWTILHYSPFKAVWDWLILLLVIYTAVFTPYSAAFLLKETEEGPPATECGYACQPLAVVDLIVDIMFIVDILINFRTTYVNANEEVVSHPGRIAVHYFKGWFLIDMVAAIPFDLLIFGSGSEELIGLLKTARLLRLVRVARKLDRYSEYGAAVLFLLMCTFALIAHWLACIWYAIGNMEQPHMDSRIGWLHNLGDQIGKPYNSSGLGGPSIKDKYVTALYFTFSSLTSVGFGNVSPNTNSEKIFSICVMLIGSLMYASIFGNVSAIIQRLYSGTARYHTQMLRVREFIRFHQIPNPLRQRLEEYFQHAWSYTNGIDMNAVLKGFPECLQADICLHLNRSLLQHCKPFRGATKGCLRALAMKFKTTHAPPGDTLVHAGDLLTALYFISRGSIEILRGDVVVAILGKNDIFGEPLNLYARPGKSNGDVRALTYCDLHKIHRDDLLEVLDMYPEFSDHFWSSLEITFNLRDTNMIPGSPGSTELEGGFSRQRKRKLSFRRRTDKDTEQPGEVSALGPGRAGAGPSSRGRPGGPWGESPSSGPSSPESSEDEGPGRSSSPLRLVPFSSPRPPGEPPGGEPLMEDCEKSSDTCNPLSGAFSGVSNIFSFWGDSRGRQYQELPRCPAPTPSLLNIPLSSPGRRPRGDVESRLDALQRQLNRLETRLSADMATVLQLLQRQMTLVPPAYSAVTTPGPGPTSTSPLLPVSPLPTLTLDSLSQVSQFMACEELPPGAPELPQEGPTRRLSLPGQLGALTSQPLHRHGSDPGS

A short description of test [2]: Cellular Toxicity (caspase-3) HepG2 (AID 654).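 Further: cells exposed to compound for 16 hours before reading; 0% = DMSO alone and 100% = caspase signal from 100 µM tamoxifen.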 The procedure, abridged: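 Caspase 3/7 activation in HepG2 is measured as rising luminescence after a 16 hr treatment at 37 °C. Values are scaled between DMSO basal and 100 uM tamoxifen, and AC50 is fitted with the Hill equation.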
Test [3] can be described thus: Cellular Toxicity (caspase-3) Hek293 (AID 664).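 Further: cells exposed to compound for 16 h at 37 °C before readout.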 The method, boiled down:
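qHTS, HEK293 (human embryonic kidney), 16 h cpd exposure in complete medium. Caspase-3/7 activation = luminescence increase; normalized to DMSO/100 uM tamoxifen; Hill-fit AC50.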

Test [4] is described as follows: MultiTox-Fluor Cytotoxicity Assay - LYMP1-003 - Live Cells (AID 962).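 Further: 0% = DMSO only and full loss = 92 µM tetraoctylammonium bromide; cytotoxic hits lower the live-cell protease signal.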 The method, boiled down: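 Acute cytotoxicity is scored as a drop in live-cell protease activity in human lymphoblastoid LYMP1-003 cells after 16 hr compound exposure at 37 C. AC50 values come from Hill-equation modelling of concentration-response data.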
A short description of test [5]: Cell Viability - LYMP2-005 (AID 967).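 Further: plate controls were DMSO only for no effect and 92 µM tetraoctylammonium bromide control for full effect.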 The procedure, abridged:
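CellTiter-Glo luminescence (cellular ATP) read-out; LYMP2-005 lymphoblastoid cells, 2500/well, 5 h pre-incubation, then 24 h compound exposure at 37 C in complete medium. Tetraoctylammonium bromide positive control; AC50 by standard Hill fit.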

Test [6] is described as follows: Cell Viability - LYMP2-009 (AID 968).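 Further: 0% = DMSO alone and the full-kill end = tetraoctylammonium bromide at 92 µM; nearly all actives have a fitted effect of over 55% in size.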
Test [7] in a line: Cell Viability - LYMP2-017 (AID 972).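 Further: cells exposed to compound for 24 hours at 37 °C; on the % scale 0 is the no-effect control and ±100 the full control effect; nearly all actives have a fitted effect of over 55% in size.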 The method, boiled down:
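Cytotoxicity is scored as a concentration-dependent drop in cellular ATP in a human lymphoblastoid line after 24 hr treatment at 37 C. Values are AC50s from Hill-equation modelling.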

Test [8] in a line: Cell Viability - LYMP2-019 (AID 973).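 Further: 0% = DMSO alone and full effect = 92 µM tetraoctylammonium bromide; nearly all actives have a fitted effect of over 55% in size.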 The procedure, abridged: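 Cytotoxicity is scored as a concentration-dependent drop in cellular ATP after cells (2500/well) receive compound for 24 hr at 37 C. Tetraoctylammonium bromide serves as positive control.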
The nature of test [9]: Cell Viability - LYMP2-021 (AID 974).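 Further: compound exposure lasts 24 hours at 37 °C; on the % scale 0 is the no-effect control and ±100 the full control effect; nearly all actives have a fitted effect of over 55% in size.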 The method, boiled down: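 Loss of cellular ATP, measured with a luciferase-based CellTiter-Glo readout, serves as the toxicity signal in human lymphoblastoid cells treated for 24 hours at 37 C. Potency is reported as AC50 from a standard Hill model.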
A short description of test [10]: Cell Viability - LYMP2-016 (AID 984). The procedure, abridged: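 Human lymphoblastoid cells (LYMP2-016), 2500/well in complete medium, preincubated 5 hr at 37 C, then compound-treated 24 hr at 37 C. Intracellular ATP read by CellTiter-Glo luminescence after 30 min at room temperature; AC50 from Hill-equation concentration-response fits.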
Test [11] in a line: Cell Viability - LYMP2-022 (AID 987). The procedure, abridged:
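Cells were seeded at 2500 per well, rested 5 hr at 37 C, and treated with titrated compounds for 24 hr at 37 C. Cellular ATP was then quantified by luciferase luminescence, and AC50 values were derived from Hill-modelled concentration-response curves.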

A short description of test [12]: Cell Viability - LYMP2-026 (AID 989). Further: on the % scale 0 is the no-effect control and ±100 the full control effect; nearly all actives have a fitted effect of over 50% in size. The procedure, abridged: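 Cells are seeded at 2500 per well and held 5 hr at 37 C. Compounds are added in concentration series for 24 hr, then CellTiter-Glo reagent is applied and luminescence read.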
The nature of test [13]: qHTS assay for small molecule antagonists of retinoid X receptor alpha signaling (AID 588546).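 Further: cells stimulated with 9-cis-retinoic acid as agonist; on the % scale 0 is the no-effect control and ±100 the full control effect.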 As to conditions: HEK293T RXRa-UAS-bla, beta-lactamase ratio, antagonist mode; measured here: W530 green channel, cytotoxicity proxy. The procedure, abridged:
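Beta-lactamase reporter inhibition, read as CCF4 fluorescence ratio (ex 405, em 460/530 nm) after 2 h at RT. HEK293T UAS-bla cells, 2500/well, were stimulated with 9-cis-RA at 500 or 100 nM final alongside test compound for 18 h at 37 C.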

Test [14] can be described thus: qHTS assay for small molecule disruptors of the mitochondrial membrane potential - 5 hr assay (AID 651755; calls by dose curve; further: on the % scale 0 is the no-effect control and ±100 the full control effect; nearly all actives have a fitted effect of over 40% in size). The procedure, abridged: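 Seed HepG2 overnight, add compound, incubate 5 hr at 37C and 5% CO2, stain 30 min with Mito-MPS, then measure monomer (490/535 nm) and aggregate (540/590 nm) fluorescence.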
For orientation: Quantitative high-throughput screening tests each substance at several concentrations.

Test [15] concerns the target Peroxisome proliferator-activated receptor alpha (Homo sapiens) (UniProt Q07869). As to the kind of experiment: qHTS assay for small molecule agonists of the peroxisome proliferator-activated receptor alpha (PPARalpha) signaling pathway (AID 651778). Further: % of control where 0% means no effect. Particulars: PathHunter PPARalpha complementation, chemiluminescence, 6 h; stronger effect = higher value. The procedure, abridged: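 Cells plated at 2,000/well and held overnight at 37 C, 5% CO2, then compound added by pin tool for 6 hr; after PathHunter detection reagent and 60 min at room temperature, chemiluminescence from enzyme complementation was read.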

A short description of test [16]: qHTS assay for small molecule agonists of the antioxidant response element (ARE) signaling pathway measured by Nrf2-dependant transcriptional activity (AID 720636; active means well fitted curve in the direction sought with a large enough effect in the repeat runs; an effect the other way counts as inactive or inconclusive;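 further: HepG2 cells with an ARE-driven luciferase reporter; % of control where 0% means no effect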). The method, boiled down:
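We exposed ARE-luc HepG2 cells, seeded in assay medium with 1% dialyzed FBS and allowed 6 hr to adhere, to test compounds overnight (16 hr, 37 C) before measuring luciferase with ONE-Glo.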

Test [17] is described as follows: Cell Viability - Hek293 (AID 427;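 active means compounds whose dose-response curve shows a full or clear partial loss of cell viability, called from curve shape rather than a numeric limit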;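 further: potency means the concentration at half of the fitted maximal effect; cells exposed to compound for 40 hours at 37 °C before reading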). Particulars: qHTS. The procedure, abridged: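 HEK293 cells in complete medium were exposed to compound for 40 hr at 37 °C, then cellular ATP was read by CellTiter-Glo luminescence. Data were normalized to DMSO (basal) and 100 uM tamoxifen (100% inhibition), and AC50 came from Hill fits.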
Test [18] can be described thus: Cell Viability - NIH 3T3 (AID 541).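 Further: plate controls were DMSO alone for no effect and tamoxifen positive control for full effect; nearly all actives have a fitted effect of over 25% in size.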 Particulars: NIH 3T3 cell viability, qHTS; activity change, negative = cytotoxicity: at 92.2 µM (top of the series). The procedure, abridged:
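Cells seeded at 1000/well, rested 5 hr at 37 °C, then dosed and incubated 40 hr at 37 °C. CellTiter-Glo added, 20 min room temperature, luminescence read. AC50 by Hill fit.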

The nature of test [19]: Cellular Toxicity (caspase-3) NIH 3T3 (AID 666).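 Further: caspase signal read after 16 h compound exposure; 0% = DMSO basal and 100% = 100 µM tamoxifen stimulation.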 The method, boiled down: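 Cells were plated at 1000 per well and incubated 5 hr at 37°C, then compound was added for 16 hr. Caspase-Glo 3/7 reagent followed for 20 min at room temperature before luminescence was read.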
Test [20] is described as follows: qHTS assay for small molecule agonists of retinoid X receptor alpha signaling (AID 588544). As to conditions: HEK293T RXRa-UAS-bla, beta-lactamase reporter, 18 h; 530 nm emission.

Molecules are shown by their SMILES. Values joined by “and” are separate entries in the source; they are usually repeats but may differ in a detail not shown here. Equal values may be shown once. Results filed as inconclusive are left out. Active and inactive are the calls of the source. Unless noted, the call rests on the fitted dose curve; in most records, active means well fitted curve in the direction sought with a large enough effect; inconclusive means small, poorly fitted or top-dose-only effect, or another doubt; inactive means no such curve, though single readings can be large; an effect the other way counts as inactive or inconclusive. Some results are limits rather than exact numbers.

Chain of Peroxisome proliferator-activated receptor alpha (Homo sapiens) (Q07869 whole entry, looked up): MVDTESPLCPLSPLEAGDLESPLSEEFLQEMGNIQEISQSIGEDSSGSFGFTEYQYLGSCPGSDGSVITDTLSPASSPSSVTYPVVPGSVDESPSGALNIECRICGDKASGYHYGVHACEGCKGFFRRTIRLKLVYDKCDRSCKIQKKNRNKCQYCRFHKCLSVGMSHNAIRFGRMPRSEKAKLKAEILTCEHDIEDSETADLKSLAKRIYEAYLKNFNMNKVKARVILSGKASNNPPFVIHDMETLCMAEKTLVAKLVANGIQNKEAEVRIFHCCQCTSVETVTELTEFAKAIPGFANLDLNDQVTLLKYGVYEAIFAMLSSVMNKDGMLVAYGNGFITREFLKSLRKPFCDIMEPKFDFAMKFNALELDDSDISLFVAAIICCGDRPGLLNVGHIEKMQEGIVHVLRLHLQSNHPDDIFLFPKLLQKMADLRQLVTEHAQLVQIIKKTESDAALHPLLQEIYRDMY

On to `CN1C[C@H](C(=O)N[C@]2(C)O[C@@]3(O)C4CCCN4C(=O)[C@H](Cc4ccccc4)N3C2=O)C[C@@H]2c3cccc4[nH]cc(c34)C[C@H]21` (stereo partly specified), for which the Potency in test [1] was 11.2 µM (active).
For `COC1=CC(=O)O[C@@H](/C=C/c2ccc3c(c2)OCO3)C1`, the compound was classed as inactive in test [2], in [3] and in [16]. In addition, the Potency result in [4], in test [5], in [6], in [7], in test [8] and in [9] was “inactive” in each case. The Potency entry in test [10], in [11], in test [12], in test [1] and in test [14] was “inactive” each time. For the same compound, the max response in test [13] is 10.1%; in [15], -0.53% (inactive).
In the case of `S=C(S)N1CCCC1`, in [1], the Potency is 3.55 µM (active).
As for `O=C=NC1CCCCC1`, the Potency in [17] was > 92 µM (inactive). Further, in [18], the activity change, negative = cytotoxicity was -1.14% (inactive) and -2.08% (inactive). Besides, the outcome in test [2], in test [3], in [19] and in [16] was inactive. Besides, the Potency result in test [4], in [5], in test [6], in test [7], in test [8] and in test [9] was “inactive” throughout. The Potency result in test [10], in test [11], in [12], in [1] and in test [14] was “inactive” each time. Also, the max response in test [20] is -3.28% and -9.66%; in test [13], -7.8% and -5.15%; in test [15], 0.341% (inactive) and -3.39% (inactive).
As for `C=CC1CC=CCC1` (stereo unspecified), the Potency in [17] is > 92 µM (inactive). Also, in test [18], the activity change, negative = cytotoxicity was 4.42% (inactive). For the same compound, the compound was called inactive in [2], in [3], in test [19] and in test [16]. Also, the Potency entry in test [4], in test [5], in test [6], in [7], in test [8] and in test [9] was “inactive” in each case. The Potency result in test [10], in [11], in [12], in [1] and in test [14] was “inactive” in each case. The max response in test [20] was 0.848% and 1.74%; in test [13], -1.79% and -13.7%; in test [15] it was -0.264% (inactive) and -1.89% (inactive).
For `C=CC(N)=O`, in test [17], the Potency is > 92 µM (inactive). Further, in test [18], the activity change, negative = cytotoxicity was 5.3% (inactive) and 3.72% (inactive). The result in [2], in test [3], in test [19] and in test [16] was inactive. For the same compound, the Potency result in test [4], in test [5], in test [6], in [7], in test [8] and in test [9] was “inactive” each time. For the same compound, the Potency result in test [10], in test [11], in test [12] and in test [14] was “inactive” each time. Further, the max response in test [20] is -5.65% and -3.81%; in [13], -10.1% and 0.0016% and -8.94%.
As to `Nc1ccccc1Cl`, the Potency in test [17] was > 92 µM (inactive). Further, in test [18], the activity change, negative = cytotoxicity was -1.33% (inactive). In addition, the result in test [2], in test [3], in test [19] and in test [16] was inactive. In addition, the Potency result in test [4], in test [5], in [6], in test [7], in [8] and in [9] was “inactive” throughout. Moreover, the Potency entry in test [10], in [11], in [12], in test [1] and in [14] was “inactive” each time. Moreover, the max response in test [20] was -4.32%; in test [13] it was -3.04%; in test [15], -2.66% (inactive).
As to `CC(C)(C)OOC(C)(C)C`, the Potency in test [17] is > 92 µM (inactive). The activity change, negative = cytotoxicity in test [18] is -23.7% (inactive). Further, the result in test [2], in test [3], in test [19] and in [16] was inactive. For the same compound, the Potency entry in test [4], in [5], in test [6], in [7], in test [8] and in [9] was “inactive” throughout. For the same compound, the Potency result in test [10], in test [11], in test [12], in test [1] and in test [14] was “inactive” in each case. Besides, the max response in test [20] is -0.936%; in [13] it was -12.4%; in test [15], 0.694% (inactive).
